Measurements published in the supplement of paper PMC9446081.
± gives the standard deviation of the averaged measurements.

Each compound was assayed against MurC (UniProt C4ZRI6) (assay: relative enzymatic activity vs untreated control (fraction); higher = less inhibition). Conditions: 100 µM; incubation time: 2 h at 37 C.
Sequence of MurC (C4ZRI6 whole entry, looked up): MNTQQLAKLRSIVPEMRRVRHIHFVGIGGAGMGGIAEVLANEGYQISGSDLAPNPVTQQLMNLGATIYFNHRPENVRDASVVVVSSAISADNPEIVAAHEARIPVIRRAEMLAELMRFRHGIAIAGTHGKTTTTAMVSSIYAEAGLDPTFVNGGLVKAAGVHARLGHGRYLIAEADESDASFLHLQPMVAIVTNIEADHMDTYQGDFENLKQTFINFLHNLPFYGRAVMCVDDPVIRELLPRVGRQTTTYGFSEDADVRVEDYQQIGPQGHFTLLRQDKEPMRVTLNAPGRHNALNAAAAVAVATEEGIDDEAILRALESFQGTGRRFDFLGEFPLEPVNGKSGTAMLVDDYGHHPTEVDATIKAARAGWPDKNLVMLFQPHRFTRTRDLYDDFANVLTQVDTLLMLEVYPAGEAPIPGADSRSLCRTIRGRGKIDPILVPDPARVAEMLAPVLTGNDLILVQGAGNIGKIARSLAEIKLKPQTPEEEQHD
Experimental: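 In vitro enzymatic inhibition assays (ProFoldin kits) for 12 purified essential E. coli enzymes or complexes, each treated with 218 active antibacterial compounds at 100 µM for 2 h at 37°C. Read-outs were fluorescence or absorbance (phosphate detection, dye binding), converted to activity via standard curves and expressed relative to untreated DMSO controls.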
With `CNC1C(O)C(NC)C2OC3(O)C(=O)CC(C)OC3OC2C1O.Cl.Cl` (stereo not given) the relative enzymatic activity was 0.914 ± 0.024. `COc1c(N2CC3CCCNC3C2)c(F)cc2c(=O)c(C(=O)O)cn(C3CC3)c12.Cl` (stereo not given) gave a relative enzymatic activity of 1.01 ± 0.025. For `CCCCCCCCCCCCC[N+](C)(C)Cc1ccccc1.O.[Cl-]`, the relative enzymatic activity was 0.556 ± 0.086. Compound `CON=C(C(=O)NC1C(=O)N2C(C(=O)[O-])=C(COC(N)=O)CSC12)c1ccco1.[Na+]` (stereo not given) has a relative enzymatic activity of 1.33 ± 0.083. With `COC1C=COC2(C)Oc3c(C)c(O)c4c(O)c(c(C=NN5CCN(C)CC5)c(O)c4c3C2=O)NC(=O)C(C)=CC=CC(C)C(O)C(C)C(O)C(C)C(OC(C)=O)C1C` (stereo not given) the relative enzymatic activity was 0.282 ± 0.059. Work on `Cl.N=C(N)n1cccn1` yielded a relative enzymatic activity of 0.968 ± 0.063. For `CN(C)c1ccc(O)c2c1C[C@@H]1C[C@@H]3[C@@H](N(C)C)C(=O)C(C(N)=O)=C(O)[C@]3(O)C(=O)[C@H]1C2=O`, the relative enzymatic activity was 1.17 ± 0.024. In the case of `CN(C)c1cc(CNCC(C)(C)C)c(O)c2c1C[C@H]1C[C@H]3[C@H](N(C)C)C(=O)[C@H](C(N)=O)C(=O)[C@@]3(O)C(=O)[C@@H]1C2=O`, the relative enzymatic activity is reported as 1.13 ± 0.062. Compound `CN(C)[C@@H]1C(=O)[C@@H](C(N)=O)C(=O)[C@@]2(O)C(=O)[C@@H]3C(=O)c4c(O)c(NC(=O)CN5CCCC5)cc(F)c4C[C@H]3C[C@@H]12` has a relative enzymatic activity of 1.01 ± 0.063. `CC[C@H](C)C[C@H](C)CCCCCCCCC(=O)N[C@H]1C[C@@H](O)[C@@H](NCCN)NC(=O)[C@@H]2[C@@H](O)CCN2C(=O)[C@H]([C@H](O)CCN)NC(=O)[C@H]([C@H](O)[C@@H](O)c2ccc(O)cc2)NC(=O)[C@@H]2C[C@@H](O)CN2C(=O)[C@H]([C@@H](C)O)NC1=O` gave a relative enzymatic activity of 0.94 ± 0.061. Compound `CC(C)[C@@H](CC[C@@H](C)[C@H]1CC[C@H]2[C@@H]3[C@H](O)C[C@H]4C[C@@H](NCCCNCCCCNCCCN)CC[C@]4(C)[C@H]3CC[C@]12C)OS(=O)(=O)O` has a relative enzymatic activity of 1.05 ± 0.014. Work on `CC(C)CCCC(=O)N[C@@H](CCNCS(=O)(=O)O)C(=O)N[C@H](C(=O)N[C@@H](CCNCS(=O)(=O)O)C(=O)N[C@H]1CCNC(=O)[C@H]([C@@H](C)O)NC(=O)[C@H](CCNCS(=O)(=O)O)NC(=O)[C@H](CCNCS(=O)(=O)O)NC(=O)[C@H](CC(C)C)NC(=O)[C@H](CC(C)C)NC(=O)[C@H](CCNCS(=O)(=O)O)NC1=O)[C@@H](C)O` yielded a relative enzymatic activity of 1.16 ± 0.21. With `CC1CCC2(C)C(C=O)=CCCC2C1(C)CC1OC(O)C(=O)C12CO2` (stereo not given) the relative enzymatic activity was 0.933 ± 0.1. With `O=C1OC(=O)[C@H]2[C@@H]1[C@H]1CC[C@H]2O1` the relative enzymatic activity was 1.18 ± 0.093. With `O=C(Cn1cnnn1)NC1C(=O)N2C(C(=O)O)=C(CSc3nncs3)CSC12` (stereo not given) the relative enzymatic activity was 1.06 ± 0.098. `COc1ccc(Cc2cnc(N)nc2N)cc1OC` gave a relative enzymatic activity of 1.1 ± 0.079. `Oc1ccc(Cl)c2cccnc12` gave a relative enzymatic activity of 1.16 ± 0.16. `CC[C@H]1OC(=O)[C@H](C)[C@@H](O[C@H]2C[C@@](C)(OC)[C@@H](O)[C@H](C)O2)[C@H](C)[C@@H](O[C@@H]2O[C@H](C)C[C@H](N(C)C)[C@H]2O)[C@](C)(O)C[C@@H](C)CN(C)[C@H](C)[C@@H](O)[C@]1(C)O` showed a relative enzymatic activity of 1.06 ± 0.02. Compound `CO/N=C(\C(=O)N[C@@H]1C(=O)N2C(C(=O)O)=C(C[n+]3ccn4ncccc43)CS[C@H]12)c1nsc(N)n1` has a relative enzymatic activity of 0.964 ± 0.082. With `CC[C@H]1OC(=O)C[C@@H](O)[C@H](C)[C@@H](O[C@@H]2O[C@H](C)C[C@H](N(C)C)[C@H]2O)[C@@H](CC=O)C[C@@H](C)C(=O)/C=C/[C@]2(C)O[C@H]2[C@@H]1C` the relative enzymatic activity was 1.02 ± 0.099. For `Cc1cc(C(C)(C)CC(C)(C)C)ccc1OCCOCC[N+](C)(C)Cc1ccccc1.[Cl-]`, the relative enzymatic activity was 0.647 ± 0.59. Work on `CN1CCN(c2c(F)cc3c(=O)c(C(=O)O)cn(CCF)c3c2F)CC1` yielded a relative enzymatic activity of 1.02 ± 0.011. With `O=C1CN(N=Cc2ccc([N+](=O)[O-])o2)C(=O)N1` the relative enzymatic activity was 1.051 ± 0.0033. For `C=CC1=C(C(=O)O)N2C(=O)[C@@H](NC(=O)/C(=N/O)c3csc(N)n3)[C@H]2SC1`, the relative enzymatic activity was 0.917 ± 0.017. Compound `O=C1C=CC(=O)N1` has a relative enzymatic activity of 0.992 ± 0.03. `CO/N=C(\C(=O)N[C@@H]1C(=O)N2C(C(=O)O)=C(C[N+]3(C)CCCC3)CS[C@H]12)c1csc(N)n1` gave a relative enzymatic activity of 0.8921 ± 0.007. `N[C@@H](C(=O)N[C@@H]1C(=O)N2C(C(=O)O)=C(Cl)CC[C@H]12)c1ccccc1` gave a relative enzymatic activity of 0.967 ± 0.054. `C=CC1=C(C(=O)O)N2C(=O)[C@@H](NC(=O)/C(=N\OCC(=O)O)c3csc(N)n3)[C@H]2SC1` showed a relative enzymatic activity of 1.12 ± 0.017. `CC(=O)OCC1=C(C(=O)[O-])N2C(=O)C(NC(=O)Cc3cccs3)C2SC1.[Na+]` (stereo not given) was tested, and the relative enzymatic activity was 1.08 ± 0.043. Work on `C[C@H]1[C@H](NC(=O)/C(=N\OC(C)(C)C(=O)O)c2csc(N)n2)C(=O)N1S(=O)(=O)O` yielded a relative enzymatic activity of 1.29 ± 0.45. `Cc1scc2c1N(C(=O)CN1CCN(C)CC1)c1ccccc1NC2=O.Cl` was tested, and the relative enzymatic activity was 0.945 ± 0.037. With `CC(C)(O/N=C(\C(=O)N[C@@H]1C(=O)N2C(C(=O)O)=C(C[N+]3(CCNC(=O)c4ccc(O)c(O)c4Cl)CCCC3)CS[C@H]12)c1csc(N)n1)C(=O)O` the relative enzymatic activity was 0.83 ± 0.29. `CCn1cc(C(=O)O)c(=O)c2cc(F)c(N3CCN(C)CC3)cc21.CS(=O)(=O)O` was tested, and the relative enzymatic activity was 1.02 ± 0.013. Compound `CC1CN(c2c(F)c(F)c3c(=O)c(C(=O)O)cn(C4CC4)c3c2F)CC(C)N1` (stereo not given) has a relative enzymatic activity of 0.891 ± 0.082. `O=c1[nH]c(=O)n([C@@H]2C[C@@H](O)[C@@H](CO)O2)cc1F` showed a relative enzymatic activity of 1.02 ± 0.035. Compound `O=C(O)c1cn(C2CC2)c2cc(N3CCC(O)(COc4ccc(N5C[C@H](CO)OC5=O)cc4F)CC3)c(F)cc2c1=O` has a relative enzymatic activity of 1.38 ± 0.025. In the case of `CCN1CCN(C(=O)NC(C(=O)NC2C(=O)N3C(C(=O)O)=C(CSc4nnnn4C)CSC23)c2ccc(O)cc2)C(=O)C1=O` (stereo not given), the relative enzymatic activity is reported as 0.942 ± 0.1. `O=c1[nH]cc(F)c(=O)[nH]1` was tested, and the relative enzymatic activity was 0.97 ± 0.074. `CC(C)(C)CC(C)(C)c1ccc(OCCOCC[N+](C)(C)Cc2ccccc2)cc1.[Cl-]` was tested, and the relative enzymatic activity was 0.398 ± 0.28. With `CC(C)(O/N=C(\C(=O)N[C@@H]1C(=O)N2C(C(=O)O)=C(C[n+]3ccccc3)CS[C@H]12)c1csc(N)n1)C(=O)O` the relative enzymatic activity was 1.02 ± 0.022.
